These results are taken from PubChem BioAssay.

Experiment [1] is described as follows: blockers of polyQ-driven CASP3 activation – cell-based (AID 1583). The conditions noted are these: polyglutamine-induced caspase-3 activation, cell assay; stronger effect = higher value;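 tested at 10 µM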.
The nature of experiment [2]: yeast 75Q aggregation reduction – 75Q-TubU reporter (AID 1593). To be noted: Yeast 75Q polyglutamine aggregation reporter.
The nature of experiment [3]: restoration of touch response, mutant HTT neurons – whole organism, C. elegans mechanosensory neurons, N-terminal huntingtin (AID 1599). To be noted: C. elegans polyQ-huntingtin mechanosensory neurons, stronger effect = higher value.
A short description of experiment [4]: blockers of cytochrome c efflux from mitochondria – biochemical, purified mitochondria (AID 1603).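 Further: mouse liver mitochondria challenged with calcium chloride; signal normalized to the plate average as 100%.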 The conditions noted are these: stronger effect = lower value.
Experiment [5] can be described thus: polyglutamine aggregate formation blockers (AID 1604). To be noted: polyglutamine-induced protein aggregation inhibition assay; stronger effect = higher value; tested at 2.5 µM.
Experiment [6] in a line: glutamate transport activators, MN-1 cells, MN-1 cell line (AID 1612).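 Further: tested at 1 µM final; 0% = mean of DMSO vehicle wells on each plate; positive means more glutamate uptake than control and negative means less.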 To be noted: MN-1 motor neuron cells, stronger effect = higher value.
Experiment [7] can be described thus: 75Q-TubH aggregate inhibition, S. cerevisiae, yeast (AID 1616). To be noted: S. cerevisiae 75Q-TubH polyglutamine aggregation suppression; stronger effect = higher value.
A short description of experiment [8]: P. berghei load reduction in hepatocytes – cell-based, HepG2, luciferase luminescence, HepG2 viability, primary screen (AID 624349).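 Further: 100% = mean of DMSO negative control wells on the same plate.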 To be noted: P. berghei liver stage in HepG2, luciferase luminescence, concentration not given here; parasite load remaining: stronger effect = lower value; viability: measured here: HepG2 viability without parasites.
Experiment [9] can be described thus: EMT-state selective cytotoxicity in co-culture – imaging, PC-3E GFP, TEM4-18 mCherry, primary screen (AID 1345086;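 active means compounds killing one labelled cell type while sparing the other, by normalised counts and ratio limits, not self-fluorescent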;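 on all read-outs here: cells exposed to compound for 72 h before imaging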;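 on red/green cell ratio (normalised): normalised mesenchymal count divided by normalised epithelial count so high means epithelial killing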). To be noted: PC-3E GFP / TEM4-18 mCherry co-culture, imaging cell counts, at 1 µM; for red/green cell ratio (normalised): actives lie on both sides, counts scaled to control wells, 1 = unselective.
Experiment [10] is described as follows: viability loss with induced miR-34 in A549 – imaging, A549 dox-inducible miR-34, nuclei and caspase counts, primary screen (AID 1347080;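 active means compounds whose cell count with miR-34 switched on is under 0.7 times the count with it off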). To be noted: A549 miR-34 inducible, Hoechst nuclei count, 48 h.
Experiment [11] can be described thus: compounds altering viability of human ES cells (AID 493140; call rule not given here;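 further: cells exposed to compounds for four days before counting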). The conditions noted are these: human embryonic stem cell survival screen; stronger effect = higher value.
The mark [12] stands for this setting: measured here: epithelial PC-3E GFP cell survival.
Where [13] appears, read: measured here: mesenchymal TEM4-18 mCherry cell survival.
Setting [14] is: stronger effect = lower value, cell number ratio, induced over uninduced.
[15] abbreviates: measured here: relative caspase fold change +Dox/-Dox.
Where [16] appears, read: measured here: total cells with miR-34 induction, stronger effect = lower value.
The mark [17] stands for this setting: measured here: total cells without miR-34 induction.

Values joined by “and” are separate entries in the source; they are usually repeats but may differ in a detail not shown here. Equal entries are not always repeated. For some assays here: Results with a measured potency or affinity are listed apart. Active and inactive are the calls of the source. Unless noted, no stated cut-off is given here; in the data, active means parasite load remaining mostly below about 12% (no sharp cut-off); inactive means mostly above about 10%. Square brackets hold non-standard residues; d marks the D form. Peptide text beside a SMILES is read from it. Orn = NCCC[CH](N)C(=O)O

Broadly, the inhibition is the drop in the measured response relative to a control, in per cent. As a reminder, the viability is a read-out of living cells in per cent, often relative to untreated cells. For `CC12CCC3C(=CCc4cc(O)ccc43)C1CCC2=O` (stereo not given), the inhibition in [1] is -18.1%. Further, the score in [2] came out at 0.86. The compound also yielded a rescue above control in experiment [3] of 0.8. Further, in experiment [4], the cytochrome c release ratio was 0.66. This compound had an inhibition of aggregation in experiment [5] of 84.7%. This compound displayed a glutamate uptake change in [6] of 1.39%. Also, the aggregation suppression score in experiment [7] is 0.518. In [8], the parasite load remaining was 112% (inactive) and 14% (inactive). Further, the viability in experiment [8] was 72.6% and 110%. Moreover, the red/green cell ratio (normalised) in experiment [9] is 1.28 (inactive). Further, the normalised cell number was 1.14 in experiment [9] (setting [12]) and 1.45 in experiment [9] (setting [13]). Further, the fold change in [10] (setting [14]) was 0.897 (inactive); in experiment [10] (setting [15]), 0.851. The results for the cell count in experiment [10] (setting [16]) and in experiment [10] (setting [17]) were 11100 and 12400, respectively.

`COCC1=C(C(=O)OC(C)OC(=O)OC(C)C)N2C(=O)[C@@H](NC(=O)/C(=N/OC)c3csc(N)n3)[C@H]2SC1` (stereo not given in full): the parasite load remaining in experiment [8] is 42.3% (inactive). In addition, the viability in experiment [8] was found to be 194%. Moreover, the red/green cell ratio (normalised) in experiment [9] is 1.05 (inactive). The normalised cell number was 0.94 in experiment [9] (setting [12]) and 0.99 in experiment [9] (setting [13]). Moreover, the fold change in [10] (setting [14]) is 0.924 (inactive); in experiment [10] (setting [15]), 3.66. The cell count in experiment [10] (setting [16]) came to 12100; in [10] (setting [17]), 13100.

As for `CC(=O)c1cc2ccccc2oc1=O`, the survival in experiment [11] was 6.92 (inactive). The parasite load remaining in [8] is 80.8% (inactive). Moreover, the viability in experiment [8] was found to be 96.7%. Further, the red/green cell ratio (normalised) in experiment [9] was 0.84 (inactive). The normalised cell number in experiment [9] (setting [12]) was 1.16; in experiment [9] (setting [13]), 0.98. Also, the fold change in experiment [10] (setting [14]) was 0.915 (inactive); in experiment [10] (setting [15]) it was 1.42. Further, the cell count in [10] (setting [16]) is 8970; in experiment [10] (setting [17]), 9810.

`Cc1nc(N)cc(C[n+]2csc(CCO)c2C)n1`: the parasite load remaining in experiment [8] was 58.2% (inactive). The viability in experiment [8] was 97.3%. Also, in experiment [9], the red/green cell ratio (normalised) is 0.91 (inactive). Also, the results for the normalised cell number in experiment [9] (setting [12]) and in experiment [9] (setting [13]) were 0.96 and 0.87, respectively. Besides, the fold change in experiment [10] (setting [14]) is 0.946 (inactive); in experiment [10] (setting [15]), 4.78. The cell count in experiment [10] (setting [16]) was found to be 12800; in experiment [10] (setting [17]), 13500.

Consider `C=C1CC[C@H](O)C/C1=C/C=C1\CCCC2(C)C1CCC2C(C)CCCC(C)C` (stereo not given in full), for which the parasite load remaining in experiment [8] was 36.2% (inactive). In experiment [8], the viability came to 104%. Further, in experiment [9], the red/green cell ratio (normalised) was 1.03 (inactive). For the same compound, the normalised cell number in [9] (setting [12]) worked out at 1.11; in experiment [9] (setting [13]), 1.14. Besides, the fold change in experiment [10] (setting [14]) was 0.909 (inactive); in experiment [10] (setting [15]), 2.89. For the same compound, the values for the cell count in experiment [10] (setting [16]) and in experiment [10] (setting [17]) were 11700 and 12900, respectively.

As for `CC(C)CC1NC(=O)C(CCCN)NC(=O)C(C(C)C)NC(=O)C(Cc2ccc(O)cc2)NC(=O)C(CCC(=O)O)NC(=O)C(CC(=O)O)NC(=O)C(Cc2ccccc2)NC(=O)C(Cc2ccccc2)NC(=O)C2CCCN2C(=O)C(Cc2ccccc2)NC1=O` (stereo not given) (cyclo(DEYV[Orn]LFPFF); configuration not given here), the parasite load remaining in experiment [8] was 7.69% (inactive) and 0.08% (inactive). In addition, the viability in experiment [8] was 49.2% and 36.8%. The red/green cell ratio (normalised) in experiment [9] is 0.75 (inactive). Further, the normalised cell number in [9] (setting [12]) was 0.47; in experiment [9] (setting [13]), 0.35. Also, the values for the fold change in [10] (setting [14]) and in [10] (setting [15]) were 1.12 (inactive) and 0.824, respectively. The cell count in experiment [10] (setting [16]) turned out to be 1510; in experiment [10] (setting [17]) it was 1350.

For the compound `CO/N=C(/C(=O)NC1C(=O)N2C(C(=O)OC(C)OC(C)=O)=C(COC(N)=O)CSC12)c1ccco1` (stereo not given), the parasite load remaining in experiment [8] was 60.6% (inactive). Moreover, the viability in experiment [8] came to 138%. Besides, in experiment [9], the red/green cell ratio (normalised) was 1.1 (inactive). Besides, the normalised cell number in experiment [9] (setting [12]) worked out at 0.93; in [9] (setting [13]), 1.02. In addition, the fold change in experiment [10] (setting [14]) was 0.889 (inactive); in experiment [10] (setting [15]), 1.77. Moreover, the cell count stood at 12300 in experiment [10] (setting [16]) and 13900 in [10] (setting [17]).

As to `CC(=O)OCC(=O)[C@@]1(O)CCC2C3CCC4=CC(=O)CC[C@]4(C)[C@@]3(F)[C@@H](O)C[C@@]21C` (stereo not given in full), the parasite load remaining in [8] is 127% (inactive) and 70.7% (inactive). Besides, the viability in experiment [8] is 75.9% and 93.9%. Besides, the red/green cell ratio (normalised) in experiment [9] is 1.57 (inactive). Besides, the normalised cell number in [9] (setting [12]) was found to be 0.85; in experiment [9] (setting [13]) it was 1.34. The fold change in experiment [10] (setting [14]) is 0.879 (inactive); in [10] (setting [15]), 1.47. In addition, the cell count was determined as 6890 in [10] (setting [16]) and 7830 in experiment [10] (setting [17]).
